Among the data in the OligoGym collection are sensor-assay potency score (higher = more potent) values, retold here.
Further: reference of the scale not given here.

The target of the first assay is STUB1. As to the kind of experiment: pooled miR-30 sensor sort-seq; sequence = guide strand. The following applies: shRNA.
In turn, TAATACACGGCCACCAGCGGGT came in with a sensor-assay potency score (higher = more potent) of -0.893.

Take TTCCTCTTCTCATCCACCTGAG: the sensor-assay potency score (higher = more potent) is -0.167.

Turning to TTCGCGATTCGAAGAGCGCTGG, the sensor-assay potency score (higher = more potent) is -0.358.

TTGCGGTCGTAGGTGATGCCAC came in with a sensor-assay potency score (higher = more potent) of -0.555.

For the sequence TTATTACACAGATAGTGGCGGC, the sensor-assay potency score (higher = more potent) was 0.272.

In turn, TTGCCACACAGGTAGTCGGGGA showed a sensor-assay potency score (higher = more potent) of -0.252.

Sequence ATAGCTCTCCATCTCCAGCTGG registered a sensor-assay potency score (higher = more potent) of -0.665.

The sequence TAGCTCTCCATCTCCAGCTGGC returned a sensor-assay potency score (higher = more potent) of -0.433.

With TTCCAGCGCTTCTTCTTCGCGA, the sensor-assay potency score (higher = more potent) is -0.702.

The sequence TTCAGGTAGCACAAGGCCCGGT yielded a sensor-assay potency score (higher = more potent) of -0.567.

The sequence TTGAGCTCCTGCGCGCTCGGGC returned a sensor-assay potency score (higher = more potent) of -0.67.

The sequence TGCTCCTCGATGTCCTTGCGGT showed a sensor-assay potency score (higher = more potent) of -0.704.

The target in the next assay is STX12. The assay is described as above. To be noted: shRNA.
On to TTGTGGAGTGTTGTAACTGTTG, for which the sensor-assay potency score (higher = more potent) is -1.19.

Turning to TTTTCCTGTAGCTTGCTTGAGT, the sensor-assay potency score (higher = more potent) was found to be 0.00107.

Sequence TAACTGTTGCAGATTTTCCTGT showed a sensor-assay potency score (higher = more potent) of 0.412.

Consider TTGTCTAAAACTATGCATGGAG, for which the sensor-assay potency score (higher = more potent) was -0.297.

Turning to TACCCTTCTCTGCACAGCCTGG, the sensor-assay potency score (higher = more potent) is -1.07.

With TTGAGTCCTGCTTAGTTCCTAG, the sensor-assay potency score (higher = more potent) is -0.155.

Sequence AAATATCTGATTGACATCCAAA had a sensor-assay potency score (higher = more potent) of -1.28.

Sequence TAGCTTGCTTGAGTCCTGCTTA returned a sensor-assay potency score (higher = more potent) of -0.146.

TTTTTGTCTAAAACTATGCATG had a sensor-assay potency score (higher = more potent) of -0.984.

With TTTAATAAGTTCCAAATCCTGC, the sensor-assay potency score (higher = more potent) was -0.773.
